In PubChem BioAssay (NCATS):
Where “and” joins values, the source holds several entries; their conditions need not be identical. Identical values can stand only once. Records with an inconclusive call do not appear. A number with no mark means an inactive call. Calls of active or inactive are those of the source. The call rests on the fitted dose curve.

Experiments:
[1] = target: Bile acid receptor (Homo sapiens) (UniProt Q96RI1); assay: qHTS assay for small molecule agonists of farnesoid X receptor signaling (AID 588527); conditions: HEK293T FXR-UAS-bla, beta-lactamase ratio, 16 h; activation: stronger effect = higher value;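 further: series mostly up to about 77 µM; 0% = vehicle basal and 100% = reference agonist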
Sequence of Bile acid receptor (Homo sapiens) (Q96RI1 whole entry, looked up): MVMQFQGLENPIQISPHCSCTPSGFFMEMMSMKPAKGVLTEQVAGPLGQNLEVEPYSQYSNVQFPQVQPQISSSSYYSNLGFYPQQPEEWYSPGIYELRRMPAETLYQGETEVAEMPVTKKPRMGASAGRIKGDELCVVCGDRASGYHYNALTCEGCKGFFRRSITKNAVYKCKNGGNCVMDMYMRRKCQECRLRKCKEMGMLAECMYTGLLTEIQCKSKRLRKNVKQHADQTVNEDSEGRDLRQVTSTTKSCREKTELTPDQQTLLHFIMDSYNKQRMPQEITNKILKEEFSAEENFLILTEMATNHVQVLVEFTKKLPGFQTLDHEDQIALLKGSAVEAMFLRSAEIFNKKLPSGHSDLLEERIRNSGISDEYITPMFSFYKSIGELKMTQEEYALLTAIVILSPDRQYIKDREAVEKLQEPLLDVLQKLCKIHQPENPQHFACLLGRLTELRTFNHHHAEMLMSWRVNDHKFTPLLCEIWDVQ
In short: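 FXR-UAS-bla HEK293T cells (10% dialyzed FBS) preincubated 5-7 h at 37 C, then compounds at up to 92 uM for 16 h at 37 C. CCF4 beta-lactamase read-out after 2 h RT. Normalized to chenodeoxycholic acid (100 uM) and DMSO; Hill fit gave EC50 and efficacy.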

[2] = target: Peroxisome proliferator-activated receptor delta (Homo sapiens) (UniProt Q03181); assay: qHTS assay for small molecule agonists of peroxisome proliferator-activated receptor delta signaling (AID 588534);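 further: 0% = DMSO basal wells and 100% = positive control agonist at 10 µM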
Sequence of Peroxisome proliferator-activated receptor delta (Homo sapiens) (Q03181 whole entry, looked up): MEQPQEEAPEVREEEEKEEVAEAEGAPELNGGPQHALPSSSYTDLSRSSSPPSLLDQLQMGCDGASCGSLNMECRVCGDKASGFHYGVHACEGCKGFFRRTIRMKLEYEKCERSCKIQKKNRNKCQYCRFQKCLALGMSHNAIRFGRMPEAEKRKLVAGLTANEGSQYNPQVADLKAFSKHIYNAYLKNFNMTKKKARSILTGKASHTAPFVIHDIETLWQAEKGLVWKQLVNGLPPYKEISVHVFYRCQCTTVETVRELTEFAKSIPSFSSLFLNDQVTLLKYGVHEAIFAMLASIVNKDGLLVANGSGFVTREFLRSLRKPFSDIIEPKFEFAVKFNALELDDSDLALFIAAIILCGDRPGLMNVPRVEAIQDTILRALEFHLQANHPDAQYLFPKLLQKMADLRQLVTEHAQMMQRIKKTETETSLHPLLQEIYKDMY
In short: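 Fluorescence from CCF4 substrate cleavage by beta-lactamase reporter, read 2 hrs at RT, measured agonist activity. Compounds were tested with 18 hrs exposure at 37 C. Concentration-response data fitted to Hill equation.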

SMILES | activation [1] | outcome [2]
C=CC(=O)OCCOCCOCCOCCOC(=O)C=C | 26.3% | inactive
Cc1ccc2c(c1[N+](=O)[O-])C(=O)c1ccccc1C2=O | -4.5% | inactive
CCC/C(=N\OCC)C1=C(O)CC(O)(CC(C)S(=O)(=O)CC)CC1=O (stereo not given) | 0.69% | inactive
Cc1cc(C)cc([N+](=O)[O-])c1 | -0.797% | inactive
Nc1cc(Cl)c(N)c(Cl)c1 | -3.48% | inactive
O=C(/C=C/c1ccc(O)c(O)c1)O[C@@H](C(=O)O)[C@@H](OC(=O)/C=C/c1ccc(O)c(O)c1)C(=O)O | -1.16% | inactive
CC(=C/C=C/C(C)=C/C=C/C=C(C)/C=C/C=C(C)/C=C/C(=O)O)/C=C/C(=O)O | -1.08% | inactive
Cc1ccccc1OCC1CO1 (stereo not given) | -1.27% | inactive
CCCCC/C=C/C=C/C=O | 3.19% and -0.429% | inactive
CCCCCCCCCC(=O)OC | -0.517% | inactive
OCC(CO)(CBr)CBr | -0.248% | inactive
CNc1nc(=O)n(C2CCC(O)CC2)c(=O)n1C (stereo not given) | 2.07% | inactive
CCCCCCCC[Si](Cl)(Cl)Cl | 0.799% | inactive
CCc1ccc(C(c2ccc(CC)cc2)C(Cl)Cl)cc1 | 3.04% | inactive
C=C(C)C(=O)OC | -1.27% | inactive
O=C(O)c1ccc([N+](=O)[O-])cc1 | -2.8% and 1.45% | inactive
O=C(Cl)c1cccc([N+](=O)[O-])c1 | -3.83% | inactive
CC(COCC(C)OC(=O)c1ccccc1)OC(=O)c1ccccc1 (stereo not given) | 3.09% | inactive
c1ccc(SCCSc2ccccc2)cc1 | -0.837% | inactive
CCCCOC(=O)[C@@H](C)Oc1ccc(Oc2ccc(C(F)(F)F)cn2)cc1 | -2.63% | inactive
NC(=O)/N=N/C(N)=O | -1.16% | inactive
CCC(C)(C)C(=O)O | 0.339% | inactive
CO[Si](CCCOCC1CO1)(OC)OC (stereo not given) | -0.427% | inactive
Oc1cccc(Nc2ccccc2)c1 | 0.64% | inactive

SMILES | activation [1] | outcome [2]
CNc1nc(=O)n(C2CCCCC2)c(=O)n1C | -6.04% | inactive
CC(C)(C)[C@H](O)[C@H](Cc1ccc(Cl)cc1)n1cncn1 | -2.05% and 0.498% | inactive
Cc1ccc(N=Nc2c(O)ccc3ccccc23)c([N+](=O)[O-])c1 | -0.458% | inactive
O=C(OCCOCCOC(=O)c1ccccc1)c1ccccc1 | -0.568% | inactive
O=CNc1ccccc1 | -1.29% | inactive
CC(O)CC(C)O (stereo not given) | -1.48% | inactive
CC(Cl)(Cl)C(=O)OCCOc1cc(Cl)c(Cl)cc1Cl | 0.229% | inactive
c1ccc2[nH]cnc2c1 | -1.83% | inactive
C=C(C)C(=O)OCCCCCCCCCCCCCCCC | -3.87% | inactive
N#CC1(O)CCCCC1 | -2.07% | inactive
C=Cc1ccccc1Br | 2.37% | inactive
CCCCCC/C(C=O)=C\c1ccccc1 | -2.14% | inactive
NNS(=O)(=O)c1ccc(Oc2ccc(S(=O)(=O)NN)cc2)cc1 | -0.0085% | inactive
O=[N+]([O-])c1cc(Cl)c(Cl)c(Cl)c1Cl | -3.36% | inactive
OC1CCC(C2CCCCC2)CC1 (stereo not given) | 0.637% | inactive
Cc1cccc2ccccc12 | -0.539% | inactive
IC(I)I | 0.284% and 0.834% | inactive
C=CC(=O)NC(C)C | -0.191% | inactive
O=C=Nc1ccc(Cc2ccc(N=C=O)cc2)cc1 | 3.57% and 0.965% | inactive
Nc1cc(Cl)nc(C(=O)O)c1Cl | -2.93% | inactive
CCN(Cc1cccc(S(=O)(=O)O)c1)c1ccc(C(=C2C=CC(=[N+](CC)Cc3cccc(S(=O)(=O)O)c3)C=C2)c2ccccc2S(=O)(=O)[O-])cc1 | -1.6% | inactive
COC(=O)CCSCCC(=O)OC | -4.49% | inactive
CC1(C)CC(NCCCCCCNC2CC(C)(C)NC(C)(C)C2)CC(C)(C)N1 | 5.33% | inactive
C=Cc1ccc(P(c2ccccc2)c2ccccc2)cc1 | -1.25% | inactive

SMILES | activation [1] | outcome [2]
CCCCC/C=C\C/C=C\CCCCCCCC(=O)O | -2.08% and -1.01% | inactive
Cc1ccc(C)cc1 | -1.18% | inactive
CC(=O)c1cccc([N+](=O)[O-])c1 | -1.11% | inactive
C/C=C1\CC2C=CC1C2 (stereo not given) | 0.0193% | inactive
COC(=O)c1c(Cl)nn(C)c1S(=O)(=O)NC(=O)Nc1nc(OC)cc(OC)n1 | 3.79% | inactive
Cc1ccccc1C#N | -0.262% | inactive
CS/C(=N\O)C(=O)N(C)C | -1.99% | inactive
O=C(O)CCCCCCCCCCC(=O)O | -2.26% | inactive
c1ccc(COCc2ccccc2)cc1 | -1.69% | inactive
CN(CCO)CC(O)Cn1cnc2c1c(=O)n(C)c(=O)n2C (stereo not given) (tested in a mixture with another compound) | 1.67% | inactive
C[Si](C)(Cl)[Si](C)(C)Cl | 0.0904% | inactive
Cc1ccc(N)c(S(=O)(=O)O)c1 | 4.47% | inactive
CCCCCCCOC(=O)c1ccccc1C(=O)OCCCCCCC | -0.976% | inactive
O=C(O)CCCCCCCCC(=O)O | -3.53% | inactive
Cc1ccc(Cl)cc1N | -2.98% | inactive
Cc1ccc([N+](=O)[O-])c(C)c1 | 0.441% and 0.298% | inactive
OCC(O)CO | -1.04% and -2.12% | inactive
NC(=S)NNC(N)=S | 0.327% and 1.24% | inactive
C=C(C)C(=O)OCCCCCCCCCC | -1.22% | inactive
CCCCC(CC)COCCCN (stereo not given) | -0.0297% | inactive
Nc1cccc([N+](=O)[O-])c1 | -0.749% | inactive
NC(=O)Cc1cccc2ccccc12 | 0.544% | inactive
